# Measurements as given in PubChem BioAssay (NCI).
# “And” between values parts separate entries of the source, which are not always exact repeats. Identical values can stand only once. About 83,000 compounds went through this panel and 20% of them were active in at least one assay; those are over-represented in the sample as a whole.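 Cells were grown in 96-well plates and exposed to the test compound at a single concentration for 48 hours; results are reported as percent growth, with values below 10 considered active.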 Values without a mark were called inactive. The source made the active and inactive calls.
# Tests used:
# Assay in all cases: NCI-60 one-dose screen, 48 h (100 = growth as untreated, 0 = no growth, -100 = all killed)
# T-47D breast = system: T-47D breast
# BT-549 breast = system: BT-549 breast
# MDA-MB-435 melanoma = system: MDA-MB-435 melanoma
# SW-620 colon = conditions: 10 µM unless noted
# MCF7 breast = system: MCF7 breast
# HCT-116 colon = system: HCT-116 colon
# HCC-2998 colon = system: HCC-2998 colon
# KM12 colon = system: KM12 colon
smiles,measurement,setting,value
O[C@H]1[C@H]2c3cc4c(cc3CN3CCC(=C[C@@H]1O)[C@H]23)OCO4,growth,T-47D breast; 10 µM unless noted,34.5%
same,growth,BT-549 breast; 10 µM unless noted,71.2%
same,growth,MDA-MB-435 melanoma; 10 µM unless noted,32.5%
same,growth,SW-620 colon,30.4%
same,growth,MCF7 breast; 10 µM,11.7%
same,growth,HCT-116 colon; 10 µM unless noted,13.5%
same,growth,HCC-2998 colon; 10 µM unless noted,18.9%
same,growth,KM12 colon; 10 µM unless noted,21.2%
NC(=O)/C=C/C(=O)c1c(Cl)cccc1Cl,growth,T-47D breast; 10 µM unless noted,-62.4% (active)
same,growth,BT-549 breast; 10 µM unless noted,-42.4% (active)
same,growth,MDA-MB-435 melanoma; 10 µM unless noted,-68% (active)
same,growth,SW-620 colon,-71% (active)
same,growth,MCF7 breast; 10 µM,-68.9% (active)
same,growth,HCT-116 colon; 10 µM unless noted,-100% (active)
same,growth,HCC-2998 colon; 10 µM unless noted,-98.6% (active)
same,growth,KM12 colon; 10 µM unless noted,-51.4% (active)
O=C(Nc1ccccc1)c1cc(Cl)ccc1O,growth,T-47D breast; 10 µM unless noted,23.4%
same,growth,BT-549 breast; 10 µM unless noted,57.5%
same,growth,MDA-MB-435 melanoma; 10 µM unless noted,39.3%
same,growth,SW-620 colon,63.3%
same,growth,MCF7 breast; 10 µM,81.9%
same,growth,HCT-116 colon; 10 µM unless noted,51%
same,growth,HCC-2998 colon; 10 µM unless noted,89.1%
same,growth,KM12 colon; 10 µM unless noted,47%
CC1SC(=S)N(c2ccc(Cl)cc2)C1=O (stereo unspecified),growth,T-47D breast; 10 µM unless noted,73.9% and 62.8%
same,growth,BT-549 breast; 10 µM unless noted,106% and 86.2%
same,growth,MDA-MB-435 melanoma; 10 µM unless noted,106% and 99.8%
same,growth,SW-620 colon,109% and 113%
same,growth,MCF7 breast; 10 µM,96.9% and 79.9%
same,growth,HCT-116 colon; 10 µM unless noted,100% and 93.4%
same,growth,HCC-2998 colon; 10 µM unless noted,90.7%
same,growth,KM12 colon; 10 µM unless noted,94.6% and 108%
CN(C)C(=O)c1ccc(SC(=S)NCc2ccccc2)cc1,growth,T-47D breast; 10 µM,90%
same,growth,T-47D breast; 100 µM,13.4%
same,growth,BT-549 breast; 10 µM,114%
same,growth,BT-549 breast; 100 µM,-79.3% (active)
same,growth,MDA-MB-435 melanoma; 10 µM,97.4%
same,growth,MDA-MB-435 melanoma; 100 µM,4.45% (active)
same,growth,MCF7 breast; 10 µM,67.3%
same,growth,MCF7 breast; 100 µM,-7.59% (active)
same,growth,HCT-116 colon; 10 µM,100%
same,growth,HCT-116 colon; 100 µM,-26.2% (active)
same,growth,KM12 colon; 10 µM,102%
same,growth,KM12 colon; 100 µM,25.5%
COc1cc(NS(C)(=O)=O)ccc1Nc1c2ccccc2nc2ccccc12,growth,T-47D breast; 10 µM unless noted,23.1% [2.5 µM]
same,growth,BT-549 breast; 10 µM unless noted,20.2% [2.5 µM]
same,growth,MDA-MB-435 melanoma; 10 µM unless noted,64.1% [2.5 µM]
same,growth,SW-620 colon,41.5% [2.5 µM]
same,growth,MCF7 breast; 2.5 µM,32.5%
same,growth,MCF7 breast; 10 µM,22.5% [middle of 4 runs]
same,growth,MCF7 breast; 250 µM,-69.8% (active) and -100% (active)
same,growth,HCT-116 colon; 10 µM unless noted,31% [2.5 µM]
same,growth,HCC-2998 colon; 10 µM unless noted,-44.3% [2.5 µM] (active)
same,growth,KM12 colon; 10 µM unless noted,48.6% [2.5 µM]
CC(C)(C)CC(C)(C)c1ccc(OCCSC(=N)N)cc1,growth,T-47D breast; 10 µM unless noted,7.82% (active)
same,growth,BT-549 breast; 10 µM unless noted,104%
same,growth,MDA-MB-435 melanoma; 10 µM unless noted,20.2%
same,growth,SW-620 colon,-12.1% (active)
same,growth,MCF7 breast; 10 µM,9.08% (active)
same,growth,HCT-116 colon; 10 µM unless noted,-12.2% (active)
same,growth,HCC-2998 colon; 10 µM unless noted,-16% (active)
same,growth,KM12 colon; 10 µM unless noted,32.8%
O=C(/C=C\c1ccccc1)N1c2ccccc2CC1c1c[nH]c2ccccc12 (stereo unspecified),growth,T-47D breast; 10 µM unless noted,23.4%
same,growth,BT-549 breast; 10 µM unless noted,88.6%
same,growth,MDA-MB-435 melanoma; 10 µM unless noted,83.8%
same,growth,SW-620 colon,78.2%
same,growth,MCF7 breast; 10 µM,66.2%
same,growth,HCT-116 colon; 10 µM unless noted,23.1%
same,growth,HCC-2998 colon; 10 µM unless noted,85.6%
same,growth,KM12 colon; 10 µM unless noted,64.4%
CC(=O)C(=Cc1ccc(C=C(C(C)=O)C(C)=O)cc1)C(C)=O,growth,T-47D breast; 10 µM unless noted,29.1%
same,growth,BT-549 breast; 10 µM unless noted,12.6%
same,growth,MDA-MB-435 melanoma; 10 µM unless noted,7.62% (active)
same,growth,SW-620 colon,-11.2% (active)
same,growth,MCF7 breast; 10 µM,1.33% (active)
same,growth,HCT-116 colon; 10 µM unless noted,-56.3% (active)
same,growth,HCC-2998 colon; 10 µM unless noted,45.2%
same,growth,KM12 colon; 10 µM unless noted,-43.7% (active)
C[n+]1c(/C=C/c2ccc([N+](=O)[O-])cc2)ccc2ccccc21,growth,T-47D breast; 10 µM unless noted,103%
same,growth,BT-549 breast; 10 µM unless noted,107%
same,growth,MDA-MB-435 melanoma; 10 µM unless noted,108%
same,growth,SW-620 colon,97.6%
same,growth,MCF7 breast; 10 µM,96.1%
same,growth,HCT-116 colon; 10 µM unless noted,102%
same,growth,HCC-2998 colon; 10 µM unless noted,100%
same,growth,KM12 colon; 10 µM unless noted,80.8%
NC1=CC(=O)c2ccccc2C1=O,growth,T-47D breast; 10 µM unless noted,98%
same,growth,BT-549 breast; 10 µM unless noted,92.1%
same,growth,MDA-MB-435 melanoma; 10 µM unless noted,8.66% (active)
same,growth,SW-620 colon,107%
same,growth,MCF7 breast; 10 µM,54.5%
same,growth,HCT-116 colon; 10 µM unless noted,80.8%
same,growth,HCC-2998 colon; 10 µM unless noted,90.4%
same,growth,KM12 colon; 10 µM unless noted,79.3%
COc1ccc(-c2cscc2N)cc1,growth,T-47D breast; 10 µM,60%
same,growth,T-47D breast; 100 µM,17.3%
same,growth,BT-549 breast; 10 µM,69.5%
same,growth,BT-549 breast; 100 µM,-32.7% (active)
same,growth,MDA-MB-435 melanoma; 10 µM,79.1%
same,growth,MDA-MB-435 melanoma; 100 µM,30.4%
same,growth,MCF7 breast; 10 µM,47.3%
same,growth,MCF7 breast; 100 µM,19.9%
same,growth,HCT-116 colon; 10 µM,73.3%
same,growth,HCT-116 colon; 100 µM,26.4%
same,growth,HCC-2998 colon; 10 µM,80.1%
same,growth,HCC-2998 colon; 100 µM,39.6%
same,growth,KM12 colon; 10 µM,69.6%
same,growth,KM12 colon; 100 µM,21.1%
CC1OC(OC2C(OC3CCC4(C)C(CCC5(C)C4CC=C4C6CC(C)(C)CCC6(CO)C(O)CC45C)C3(C)C)OC(C(=O)O)C(OC3OC(COC4OC(CO)C(O)C(O)C4O)C(O)C(O)C3O)C2O)C(O)C(O)C1O (stereo unspecified),growth,T-47D breast; 10 µM unless noted,-72.7% (active)
same,growth,BT-549 breast; 10 µM unless noted,-92.5% (active)
same,growth,MDA-MB-435 melanoma; 10 µM unless noted,-85.3% (active)
same,growth,SW-620 colon,-64.2% (active)
same,growth,MCF7 breast; 10 µM,-67.7% (active)
same,growth,HCT-116 colon; 10 µM unless noted,-88% (active)
same,growth,HCC-2998 colon; 10 µM unless noted,-81.9% (active)
same,growth,KM12 colon; 10 µM unless noted,-70.9% (active)
